Screens as filed in PubChem.
The list is not random: actives were taken first. Their share in the collection is about 12%.
G9a inh: G9a (human) methyltransferase inhibition; Q96KQ7; G9a H3K9 monomethylation, AlphaScreen, 2 h; Potency, µM (titrated, usually from 102 µM), usual class: inhibitors; 350,000 compounds, 8.8% hits; AID 504332; note: nearly all actives have a fitted effect of over 75% in size
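Enzyme 20 nM + cpd, 15 min RT; add b-H3K9 pep 500 nM / SAM 20 uM; 2 h RT; anti-H3K9me1 Ab 0.5 ug/mL + SA donor / anti-rabbit acceptor beads 20 ug/mL each, 10 min; AlphaScreen read.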
Sfp inh: inhibitors of Bacillus subtilis Sfp phosphopantetheinyl transferase; Q9F4F7; Biochemical Sfp PPTase activity, qHTS; Potency, µM, actives largely listed as inhibitors; 310,000 compounds, 3.5% hits;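 note: the enzyme is Sfp with the accession as filed and its product quenches rhodamine fluorescence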
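Reaction rates are the 30-min fluorescence difference (ex 525, em 598 nm) in wells containing 15 nM Sfp, 5 uM rhodamine-CoA and 12.5 uM BHQ-2-YbbR at pH 7.6 with 10 mM MgCl2.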
BAZ2B inh: BAZ2B (human) inhibition. Q9UIF8. AlphaScreen BAZ2B-H3K14Ac peptide displacement. Potency, µM (titrated, usually from 114 µM), most hits filed as inhibitors. 360,000 compounds, 4.4% hits; note: nearly all actives have a fitted effect of over 60% in size
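AlphaScreen displacement of biotin-H3(5-23)K14Ac peptide (50 nM final) from BAZ2B (50 nM final) in PBS pH 7.4, 0.01% Tween-20; complex preformed 30 min RT, then compounds (top 110 uM) 30 min RT, beads 20 min dark.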
TDP1 inh: blocks human tyrosyl-DNA phosphodiesterase 1; Q9NUW8; recombinant TDP1, AlphaScreen DNA substrate cleavage; Potency, µM (top dose mostly 130 µM), hits mostly inhibitors; 350,000 compounds, 0.28% hits; AID 485290; note: nearly all actives have a fitted effect of over 40% in size
Target sequence (Q9NUW8 whole entry, looked up): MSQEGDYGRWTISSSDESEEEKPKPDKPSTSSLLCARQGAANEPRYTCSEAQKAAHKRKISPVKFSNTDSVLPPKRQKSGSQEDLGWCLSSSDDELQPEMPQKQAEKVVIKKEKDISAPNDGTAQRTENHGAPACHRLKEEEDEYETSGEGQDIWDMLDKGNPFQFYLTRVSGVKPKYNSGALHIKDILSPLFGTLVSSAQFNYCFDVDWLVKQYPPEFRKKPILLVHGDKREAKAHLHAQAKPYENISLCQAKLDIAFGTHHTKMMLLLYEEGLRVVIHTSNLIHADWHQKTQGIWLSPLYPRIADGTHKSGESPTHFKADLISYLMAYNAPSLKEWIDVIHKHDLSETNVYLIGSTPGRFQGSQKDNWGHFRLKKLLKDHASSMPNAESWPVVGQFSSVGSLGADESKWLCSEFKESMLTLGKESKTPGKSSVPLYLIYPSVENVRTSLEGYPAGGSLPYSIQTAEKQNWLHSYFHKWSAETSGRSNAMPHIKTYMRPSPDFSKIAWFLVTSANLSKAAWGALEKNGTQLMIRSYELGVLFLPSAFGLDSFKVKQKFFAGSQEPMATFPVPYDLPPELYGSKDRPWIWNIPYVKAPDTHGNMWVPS
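AlphaScreen read-out: signal falls as enzyme removes the 3' tyrosine-FITC from a 5'-biotinylated DNA oligo (15 nM, 5 min, RT). Enzyme was E. coli-made recombinant Tdp1 at 1 nM, exposed to compound for 15 min beforehand; beads 10 ug/ml, 10 min.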
HP1b binding inh: blocks HP1-beta chromodomain binding to methylated histone tails; AlphaScreen HP1-beta / biotin-H3K9me3 peptide binding; Potency, µM (series often up to 114 µM), usual class: inhibitors; 390,000 compounds, 0.56% hits; AID 540317; note: nearly all actives have a fitted effect of over 70% in size
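AlphaScreen: HP1-beta (50 nM) preformed 30 min with biotin-H3(1-18)K9me3 peptide (50 nM) in PBS pH 7.4, 0.01% Tween-20. Compound added for 30 min at RT, then streptavidin donor/nickel chelate acceptor beads (10 ug/mL) for 30 min.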
JMJD2A Tudor: blocks the human JMJD2A Tudor domain; AlphaScreen JMJD2A-Tudor / H3K4me3 peptide binding; Potency, µM (doses to about 114 µM), most hits filed as inhibitors; 390,000 compounds, 4.4% hits; AID 504339; note: nearly all actives have a fitted effect of over 50% in size
A number is an active result; - = inactive; ? = inconclusive; . = not tested or not shown; ! = not confirmed by another sample; [ ] = dose if it differs, or a comment. Calls come from the whole dose curve; as a rule, active = well fitted curve in the direction sought with a large enough effect; inconclusive = small, poorly fitted or top-dose-only effect, or another doubt; inactive = no such curve, though single readings can be large; an effect the other way counts as inactive or inconclusive.

SMILES | G9a inh | Sfp inh | BAZ2B inh | TDP1 inh | HP1b binding inh | JMJD2A Tudor
Cc1cccc(N2CC(c3nc4ccc(C)cc4[nH]3)CC2=O)c1 (centres undefined) | - | . | - | - | - | -
CCOc1ccc2c(c1)c(N=Nc1cccc(C(=O)O)c1)c(O)n2C | ? | - | ? | - | - | ?
COc1ccc(OC)c(NC(=O)C2C3CCC(C3=C(C)C)C2C(=O)O)c1 (centres undefined) | 8.91µM | 39.8µM | - | - | - | ?
Cn1c(=O)n(C)c2cc([N+](=O)[O-])c(N3CCN(C(=O)c4cccc(Cl)c4)CC3)cc21 | - | - | 56µM | - | - | -
Cc1cc(C)n2nc(C(=O)N/N=C/C=C/c3ccccc3)nc2n1 | . | - | - | . | - | -
COc1ccccc1CN1CC2(CCN(C(=O)c3ccncc3)CC2)C1 | -[12.7 µM] | - | . | . | . | .
CC(=O)N[C@@H](C)c1nc2ccccc2n1CCCN1CCN(c2nc(-c3ccc(C)cc3)cs2)CC1 | 45µM | - | ? | . | - | ?
O=C(COC(=O)c1cccnc1Cl)Nc1ccc2c(c1)OCO2 | - | - | - | - | - | -
Fc1ccccc1N1CCN(C(c2ccccn2)c2nnnn2C2CCCCC2)CC1 (centres undefined) | 14.1µM | - | 79.4µM | - | - | -
O=c1ccc2[n+]([O-])c3ccc(O)cc3oc-2c1 | 10µM | ? | 10µM | - | ? | -
COc1cc(NCCCC(C)N)c2ncccc2c1 (centres undefined) | ? | 56µM | 32µM | - | - | 22µM
CCc1cc(C(=O)N2CCOCC2)c(NC2=NS(=O)(=O)c3ccccc32)s1 | 89µM | - | - | - | - | -
Cc1ccc(-c2nn(-c3ccccc3)cc2CO)cc1 | - | - | - | . | - | -
Cc1c(C(=O)c2ccccc2)c2ccccn2c1CCc1ccccn1 | 40µM | - | 71µM | - | - | -
NC(=NCc1ccccc1)C(N=Nc1ccccc1)C(=O)NCc1ccccc1 (centres undefined) | . | . | . | . | - | ?
COc1ccccc1C(C)NC(=O)c1ccc(NC(=O)CC2SC(N3CCCC3)=NC2=O)cc1 (centres undefined) | - | . | - | - | - | -
CN(Cc1ccco1)c1nc(-c2ccccc2C(F)(F)F)nc2ccccc12 | -[0.501 µM] | - | . | . | . | .
Cc1[nH]n(-c2ccccc2)c(=O)c1N=Nc1cccc(Cl)c1 | . | - | 22µM | . | ? | ?
Cc1ccc(NC(=O)CCCC2CCCCC2)c(O)c1 | - | - | - | - | - | -
COc1ccc(OC)c(Nc2c3c(nc4ccccc24)CCC3)c1 | - | - | - | - | - | ?
CC(Sc1cccc[n+]1[O-])C(=O)Nc1cccc([N+](=O)[O-])c1 (centres undefined) | ? | - | . | - | - | -
C=CCc1c(C)nc(C)nc1N/N=C/c1ccccc1O | -[12.7 µM] | - | 50.1µM | - | - | ?
O=C(O)c1cc(O)c2c(c1)C(=O)c1cccc(O)c1C2=O | 39.8µM | 56.2µM! | 50.1µM | - | ? | 56.2µM
CCNC(=O)C1CC(=O)N(Cc2ccc(F)cc2)C(=Nc2ccc(OC)cc2)S1 (centres undefined) | - | - | - | - | - | -
CCn1c(COc2ccccc2)nnc1SCC(=O)c1cccc([N+](=O)[O-])c1 | 40µM | - | - | - | - | ?
SMILES | G9a inh | Sfp inh | BAZ2B inh | TDP1 inh | HP1b binding inh | JMJD2A Tudor
COc1ccc(C2NC(=O)c3ccccc3O2)cc1 (centres undefined) | - | - | - | . | - | -
COc1ccc(/C=C2\SC(=S)NC2=O)cc1OS(=O)(=O)c1ccc(NC(C)=O)cc1 | ? | - | - | - | - | -
Cc1noc(C)c1CSCC(=O)NCCN1C(=O)S/C(=C\c2ccccc2F)C1=O | -[0.501 µM] | . | - | - | - | -
Cc1ccc(C(=O)NC(C)C2CC3CCC2C3)cc1 (centres undefined) | . | . | . | . | - | -
O=C(NC(NC(=S)Nc1ccccc1C(=O)O)C(Cl)(Cl)Cl)c1ccccc1 (centres undefined) | 25µM | 35µM | ? | - | ? | 50µM
CCOC(=O)c1sc(=S)n(-c2ccccc2Cl)c1SC | - | - | - | - | - | -
CCOc1cc(/C=N/O)ccc1OCc1ccc(F)cc1 | - | - | - | - | ? | 28µM
Cc1ccc(NS(=O)(=O)c2ccc(OCC(=O)NCc3ccco3)cc2)cc1 | -[12.7 µM] | - | - | - | - | -
CSCCC(NC(=O)c1ccccc1)C(=O)Nc1ccncc1 (centres undefined) | -[12.7 µM] | . | - | - | ? | -
CCOc1ccccc1N(C)C(=O)Cn1cnc2sc(C)c(S(=O)(=O)N3CCC(C)CC3)c2c1=O | - | . | - | - | - | -
NC(=S)NCCCC(N)C(=O)O (centres undefined) | 8.9µM | . | . | - | . | .
COc1ccc(C)cc1NC(=O)CSc1ccc(-c2ccccn2)nn1 | - | - | 3.5µM | - | - | 4.5µM
CN(C)/C(=N\S(=O)(=O)c1ccc(Cl)cc1)c1ccc(F)cc1 | - | - | - | - | - | -
O=C(O)c1ccccc1/C=N/NC(=S)NCc1ccccc1 | - | - | ? | - | - | -
CSc1nc(NCc2ccccc2)c2c3c(sc2n1)CN(C)CC3 | 40µM | ? | - | - | - | ?
CCN1CCN(CC(=O)N/N=C/c2cc(Br)cs2)CC1 | . | 79µM | 25µM | . | ? | 4µM
CCOC(=O)N1CCN(C(=O)Cn2ncc3ccccc32)CC1 | - | - | - | - | - | 79.4µM
Cc1ccccc1C1=CCN(c2ncc(NC(=O)c3ccc(Cl)cc3)cc2C(=O)O)CC1 | ? | . | 50µM | - | ? | 79µM
COc1cccc(C(c2c(N)[nH]c(=S)[nH]c2=O)c2c(N)[nH]c(=S)[nH]c2=O)c1 | . | 79.4µM | - | . | - | ?
CCOC(=O)C(C)NC(=O)c1cc2c(=O)[nH]c3ccc(C)cc3c2s1 (centres undefined) | - | . | - | - | - | -
COc1ccccc1Nc1nc(NCC2CCCO2)c2ccccc2n1 (centres undefined) | - | - | - | - | - | 50µM
CCN(C(=O)c1cc2c(=O)[nH]c3ccc(C)cc3c2s1)c1ccc(OC)cc1 | - | - | - | - | - | -
COc1ccc(N=Nc2c(N)nn(C)c2N)cc1 | . | . | . | . | 79µM | ?
Cc1ccc(OC(C)C(=O)N2CCN(CCc3ccncc3)CC2)cc1C (centres undefined) | - | . | - | - | - | -
O=C(Cn1cc(C(F)(F)F)ccc1=O)NCc1ccc(F)cc1 | - | - | - | -[0.0935 µM] | - | -
COCC(=O)N/N=C/c1c(C)[nH]n(-c2ccccc2)c1=O | - | - | - | - | - | 79.4µM
CCC1=C2CC[C@H]3C(=O)N(c4ccccc4)C(=O)[C@H]3[C@H]2[C@@]2(Cc3ccccc3)C(=NCCOC)OC(=O)N2C1=O | . | - | . | - | . | .
COc1cc(/C=C2/SC(=S)NC2=O)ccc1OS(=O)(=O)c1ccc(C)cc1 | 20µM | 25µM | 50µM | - | ? | 56µM
